According to ChEMBL document CHEMBL3988442, “University of Dundee, Small-Polar-MMV Screening Library” (2021):
For some of these results: Measured potencies and affinities stand elsewhere.

How the values were obtained:
[1] = molecular target: Protein translocase subunit SecA (Escherichia coli (strain K12)) (UniProt P10408); test: Assay to Identify E. coli SecA ATPase Inhibitors; assay type: functional; set-up: scale not given: direction of the effect not stated beside the values; settings: 30 µM
[2] = molecular target: T1, Ubiquitin-activating enzyme e1, putative (Leishmania donovani (strain BPK282A1)) (UniProt E9BSI1); test: Leishmania donovani Ubiquitin Activating Enzyme (LdE1); assay type: functional; set-up: scale not given: direction of the effect not stated beside the values; settings: 30 µM
T1 sequence (whole entry): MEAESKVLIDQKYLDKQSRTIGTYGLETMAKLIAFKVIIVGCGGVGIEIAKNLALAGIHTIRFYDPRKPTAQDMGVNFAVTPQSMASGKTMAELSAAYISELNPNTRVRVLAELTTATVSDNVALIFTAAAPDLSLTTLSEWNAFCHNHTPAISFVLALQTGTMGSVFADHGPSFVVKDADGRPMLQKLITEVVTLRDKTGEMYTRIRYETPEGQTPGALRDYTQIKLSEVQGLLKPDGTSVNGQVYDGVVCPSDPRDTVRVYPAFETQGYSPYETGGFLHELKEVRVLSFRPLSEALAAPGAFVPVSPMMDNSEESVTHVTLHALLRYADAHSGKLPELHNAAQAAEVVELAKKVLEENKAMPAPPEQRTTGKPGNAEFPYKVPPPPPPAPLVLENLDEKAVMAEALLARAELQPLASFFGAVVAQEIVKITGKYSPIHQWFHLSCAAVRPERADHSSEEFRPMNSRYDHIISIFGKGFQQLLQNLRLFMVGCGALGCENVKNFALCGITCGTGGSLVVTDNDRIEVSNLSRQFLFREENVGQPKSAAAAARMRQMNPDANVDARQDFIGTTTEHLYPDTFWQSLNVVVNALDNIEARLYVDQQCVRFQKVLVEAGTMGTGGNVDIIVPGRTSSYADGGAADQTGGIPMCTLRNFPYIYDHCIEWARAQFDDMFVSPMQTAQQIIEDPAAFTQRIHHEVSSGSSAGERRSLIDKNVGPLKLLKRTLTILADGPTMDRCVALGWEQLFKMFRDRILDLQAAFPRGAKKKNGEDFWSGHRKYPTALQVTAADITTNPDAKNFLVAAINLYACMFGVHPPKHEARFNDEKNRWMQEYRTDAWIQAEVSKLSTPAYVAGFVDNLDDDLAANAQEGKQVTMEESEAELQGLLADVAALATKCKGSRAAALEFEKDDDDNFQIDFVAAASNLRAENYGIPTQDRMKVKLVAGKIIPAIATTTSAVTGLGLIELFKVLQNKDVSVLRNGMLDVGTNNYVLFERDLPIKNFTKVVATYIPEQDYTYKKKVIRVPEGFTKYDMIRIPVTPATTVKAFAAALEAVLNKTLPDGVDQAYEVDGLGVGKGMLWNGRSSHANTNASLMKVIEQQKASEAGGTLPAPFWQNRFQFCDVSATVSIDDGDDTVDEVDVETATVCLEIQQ

[3] = molecular target: T2, Aspartate--tRNA(Asp/Asn) ligase (Mycobacterium tuberculosis (strain ATCC 25618 / H37Rv)) (UniProt P9WFW3); test: Assay for Asp RNA synthetase-1 from Mycobacterium tuberculosis; assay type: functional; set-up: scale not given: direction of the effect not stated beside the values; settings: 30 µM; note: in the data most compounds retested in dose-response had high values
T2 sequence (whole entry): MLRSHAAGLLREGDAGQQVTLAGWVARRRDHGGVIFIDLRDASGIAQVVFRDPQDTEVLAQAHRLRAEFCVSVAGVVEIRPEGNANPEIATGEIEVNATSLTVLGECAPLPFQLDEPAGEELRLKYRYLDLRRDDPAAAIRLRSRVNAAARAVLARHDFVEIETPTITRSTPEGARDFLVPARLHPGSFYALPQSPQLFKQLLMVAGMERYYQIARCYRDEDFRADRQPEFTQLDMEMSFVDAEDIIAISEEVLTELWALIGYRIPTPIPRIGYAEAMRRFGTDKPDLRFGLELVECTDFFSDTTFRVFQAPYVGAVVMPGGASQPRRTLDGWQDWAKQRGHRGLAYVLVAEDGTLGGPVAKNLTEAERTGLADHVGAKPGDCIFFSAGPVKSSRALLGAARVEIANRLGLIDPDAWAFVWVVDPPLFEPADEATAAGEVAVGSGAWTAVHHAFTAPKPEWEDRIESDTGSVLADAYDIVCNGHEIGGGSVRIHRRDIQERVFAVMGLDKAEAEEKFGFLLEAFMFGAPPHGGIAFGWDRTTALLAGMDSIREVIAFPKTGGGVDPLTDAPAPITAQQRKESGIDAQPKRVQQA

[4] = molecular target: AMP-activated protein kinase, AMPK (Homo sapiens) (UniProt P54646+O43741+P54619+Q9UGJ0+Q9Y478+Q13131+Q9UGI9); test: AMP-dependent Kinase enzyme assay. An in vitro enzyme assay that detects ADP turnover that is directly proportional to AMPK activity. This uses naive AMPK that is activated during the assay with MK-8722; assay type: functional; set-up: scale not given: direction of the effect not stated beside the values; settings: 30 µM
[5] = molecular target: Sialic acid-binding Ig-like lectin 9 (Homo sapiens) (UniProt Q9Y336); test: Hs-Siglec9 ALPHAscreen SOP 20170721; set-up: scale not given: direction of the effect not stated beside the values; settings: 10 µM
Trypanosoma cruzi = test: Trypanosoma cruzi phosphomannomutase and mannose-1-phosphate guanylyltransferase assay; assay type: functional; set-up: scale not given: direction of the effect not stated beside the values; settings: 10 µM
[6] = molecular target: T3, Arginase-2, mitochondrial (Homo sapiens) (UniProt P78540); test: in vitro enzyme assay to detect the production of urea directly proportional to the activity of Arginase II; assay type: functional; set-up: scale not given: in the data most compounds retested in dose-response had high values
T3 sequence (whole entry): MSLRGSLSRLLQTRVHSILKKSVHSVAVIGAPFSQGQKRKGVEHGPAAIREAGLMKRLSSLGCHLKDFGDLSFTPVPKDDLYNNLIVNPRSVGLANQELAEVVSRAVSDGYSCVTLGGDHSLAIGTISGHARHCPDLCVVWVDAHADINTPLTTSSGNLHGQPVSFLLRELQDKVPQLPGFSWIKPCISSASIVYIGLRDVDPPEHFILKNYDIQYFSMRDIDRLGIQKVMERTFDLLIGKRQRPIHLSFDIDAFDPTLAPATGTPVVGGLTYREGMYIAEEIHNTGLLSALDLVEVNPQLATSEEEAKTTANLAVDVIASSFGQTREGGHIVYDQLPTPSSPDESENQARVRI

[7] = molecular target: T4, Proteasome subunit beta (Trypanosoma cruzi) (UniProt O96673); test: Trypanosoma cruzi proteasome chymotrypsin-like activity (TcProtChymo) assay.; assay type: functional; set-up: scale not given: in the data most compounds retested in dose-response had high values; settings: 9.37 µM
T4 sequence (whole entry): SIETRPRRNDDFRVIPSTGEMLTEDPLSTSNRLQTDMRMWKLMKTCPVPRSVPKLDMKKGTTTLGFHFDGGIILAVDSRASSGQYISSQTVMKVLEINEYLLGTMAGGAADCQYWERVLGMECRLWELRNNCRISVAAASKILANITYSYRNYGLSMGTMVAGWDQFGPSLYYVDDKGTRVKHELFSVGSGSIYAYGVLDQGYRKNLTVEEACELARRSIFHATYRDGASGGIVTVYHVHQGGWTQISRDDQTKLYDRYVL

Homo sapiens = organism: Homo sapiens; test: To identify inhibition of the IFN signalling (Jak-Stat) pathway via expression of an eGFP reporter gene under the control of an IFN-stimulated response element (ISRE) containing MxA promoter.; assay type: functional; set-up: scale not given: direction of the effect not stated beside the values; settings: 30 µM
[8] = molecular target: Shiga toxin 2 (Escherichia coli O157:H7) (UniProt P09385+P09386); test: E. coli 0.157:H7 Shiga Toxin SOP - stx2 screening assay; assay type: functional; set-up: scale not given: direction of the effect not stated beside the values; settings: 30 µM
[9] = molecular target: T5, Tyrosyl-tRNA synthetase, putative (Trypanosoma cruzi (strain CL Brener)) (UniProt Q4DSP6); test: Trypanosoma cruzi tyrosyl tRNA synthetase (TcYRS) _High Tyrosine SOP; assay type: functional; set-up: scale not given: in the data most compounds retested in dose-response had high values; settings: 30 µM
T5 sequence (whole entry): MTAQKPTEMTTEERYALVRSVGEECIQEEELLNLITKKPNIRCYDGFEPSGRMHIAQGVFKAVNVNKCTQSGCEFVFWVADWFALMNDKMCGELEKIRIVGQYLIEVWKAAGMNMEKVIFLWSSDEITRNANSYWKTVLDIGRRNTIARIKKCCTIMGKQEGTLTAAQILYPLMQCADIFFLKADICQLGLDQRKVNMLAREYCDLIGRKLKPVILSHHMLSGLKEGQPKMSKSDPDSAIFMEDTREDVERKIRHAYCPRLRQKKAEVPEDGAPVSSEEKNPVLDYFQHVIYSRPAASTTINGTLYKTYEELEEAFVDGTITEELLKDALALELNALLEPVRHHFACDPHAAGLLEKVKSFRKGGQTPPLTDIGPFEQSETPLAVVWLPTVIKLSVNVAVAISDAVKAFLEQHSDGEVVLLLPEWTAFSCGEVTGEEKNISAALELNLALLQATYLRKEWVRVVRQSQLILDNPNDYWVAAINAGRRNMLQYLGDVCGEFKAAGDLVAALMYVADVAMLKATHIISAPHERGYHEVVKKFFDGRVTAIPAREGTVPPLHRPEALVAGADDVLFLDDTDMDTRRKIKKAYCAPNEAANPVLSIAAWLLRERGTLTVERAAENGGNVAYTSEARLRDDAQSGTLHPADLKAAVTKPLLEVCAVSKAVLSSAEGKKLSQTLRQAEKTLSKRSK

[10] = molecular target: T5, Tyrosyl-tRNA synthetase, putative (Trypanosoma cruzi (strain CL Brener)); test: Trypanosoma cruzi tyrosyl tRNA synthetase (TcYRS) SOP; assay type: functional; set-up: scale not given: direction of the effect not stated beside the values; settings: 30 µM
[11] = molecular target: Chromo domain-containing protein 1 (Saccharomyces cerevisiae (strain ATCC 204508 / S288c) (Baker's yeast)) (UniProt P32657); test: ScCHD-1 Enzyme Inhibition Assay; assay type: functional; set-up: scale not given: in the data most compounds retested in dose-response had high values; settings: 30 µM
[12] = molecular target: T6, Methionyl-tRNA synthetase, putative (Leishmania donovani (strain BPK282A1)) (UniProt E9BF75); test: Leishmania donovani Methionine tRNA synthetase (LdMetRS):v7. Dose response assay; assay type: functional; set-up: conc 80 nM, time 150 minutes
T6 sequence (whole entry): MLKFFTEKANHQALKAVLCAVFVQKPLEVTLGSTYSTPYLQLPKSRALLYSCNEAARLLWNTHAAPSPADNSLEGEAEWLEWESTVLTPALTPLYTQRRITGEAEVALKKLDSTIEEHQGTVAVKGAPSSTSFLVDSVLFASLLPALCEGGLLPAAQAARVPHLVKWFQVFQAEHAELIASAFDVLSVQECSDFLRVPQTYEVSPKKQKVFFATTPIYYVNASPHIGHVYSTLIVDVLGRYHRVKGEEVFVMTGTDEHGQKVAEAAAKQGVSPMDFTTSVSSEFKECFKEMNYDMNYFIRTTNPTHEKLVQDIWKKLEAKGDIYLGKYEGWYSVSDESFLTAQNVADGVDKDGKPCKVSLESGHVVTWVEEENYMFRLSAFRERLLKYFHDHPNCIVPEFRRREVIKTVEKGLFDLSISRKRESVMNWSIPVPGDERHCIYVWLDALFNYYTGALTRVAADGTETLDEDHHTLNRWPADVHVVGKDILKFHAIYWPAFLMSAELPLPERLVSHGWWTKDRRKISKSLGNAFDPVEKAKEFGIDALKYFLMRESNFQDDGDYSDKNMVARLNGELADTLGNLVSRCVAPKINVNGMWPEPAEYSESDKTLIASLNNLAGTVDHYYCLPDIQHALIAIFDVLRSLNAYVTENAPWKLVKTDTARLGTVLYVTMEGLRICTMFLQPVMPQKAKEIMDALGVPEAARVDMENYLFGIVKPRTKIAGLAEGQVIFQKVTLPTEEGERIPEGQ

Sequence of Sialic acid-binding Ig-like lectin 9 (Homo sapiens) (Q9Y336 whole entry): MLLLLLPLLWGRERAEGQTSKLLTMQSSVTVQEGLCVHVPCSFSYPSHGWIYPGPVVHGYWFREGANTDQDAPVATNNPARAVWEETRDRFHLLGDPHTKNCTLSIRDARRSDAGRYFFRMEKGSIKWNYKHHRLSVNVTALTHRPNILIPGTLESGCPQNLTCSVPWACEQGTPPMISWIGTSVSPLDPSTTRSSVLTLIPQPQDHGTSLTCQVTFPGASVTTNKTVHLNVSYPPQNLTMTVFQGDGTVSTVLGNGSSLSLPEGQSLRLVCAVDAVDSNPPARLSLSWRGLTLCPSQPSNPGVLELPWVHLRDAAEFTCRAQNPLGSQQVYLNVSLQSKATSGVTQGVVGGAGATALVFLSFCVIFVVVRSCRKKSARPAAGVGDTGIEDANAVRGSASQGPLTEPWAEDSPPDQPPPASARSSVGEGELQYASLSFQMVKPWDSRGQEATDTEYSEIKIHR
Sequence of Chromo domain-containing protein 1 (Saccharomyces cerevisiae (strain ATCC 204508 / S288c) (Baker's yeast)) (P32657 whole entry, the tested form may be a part): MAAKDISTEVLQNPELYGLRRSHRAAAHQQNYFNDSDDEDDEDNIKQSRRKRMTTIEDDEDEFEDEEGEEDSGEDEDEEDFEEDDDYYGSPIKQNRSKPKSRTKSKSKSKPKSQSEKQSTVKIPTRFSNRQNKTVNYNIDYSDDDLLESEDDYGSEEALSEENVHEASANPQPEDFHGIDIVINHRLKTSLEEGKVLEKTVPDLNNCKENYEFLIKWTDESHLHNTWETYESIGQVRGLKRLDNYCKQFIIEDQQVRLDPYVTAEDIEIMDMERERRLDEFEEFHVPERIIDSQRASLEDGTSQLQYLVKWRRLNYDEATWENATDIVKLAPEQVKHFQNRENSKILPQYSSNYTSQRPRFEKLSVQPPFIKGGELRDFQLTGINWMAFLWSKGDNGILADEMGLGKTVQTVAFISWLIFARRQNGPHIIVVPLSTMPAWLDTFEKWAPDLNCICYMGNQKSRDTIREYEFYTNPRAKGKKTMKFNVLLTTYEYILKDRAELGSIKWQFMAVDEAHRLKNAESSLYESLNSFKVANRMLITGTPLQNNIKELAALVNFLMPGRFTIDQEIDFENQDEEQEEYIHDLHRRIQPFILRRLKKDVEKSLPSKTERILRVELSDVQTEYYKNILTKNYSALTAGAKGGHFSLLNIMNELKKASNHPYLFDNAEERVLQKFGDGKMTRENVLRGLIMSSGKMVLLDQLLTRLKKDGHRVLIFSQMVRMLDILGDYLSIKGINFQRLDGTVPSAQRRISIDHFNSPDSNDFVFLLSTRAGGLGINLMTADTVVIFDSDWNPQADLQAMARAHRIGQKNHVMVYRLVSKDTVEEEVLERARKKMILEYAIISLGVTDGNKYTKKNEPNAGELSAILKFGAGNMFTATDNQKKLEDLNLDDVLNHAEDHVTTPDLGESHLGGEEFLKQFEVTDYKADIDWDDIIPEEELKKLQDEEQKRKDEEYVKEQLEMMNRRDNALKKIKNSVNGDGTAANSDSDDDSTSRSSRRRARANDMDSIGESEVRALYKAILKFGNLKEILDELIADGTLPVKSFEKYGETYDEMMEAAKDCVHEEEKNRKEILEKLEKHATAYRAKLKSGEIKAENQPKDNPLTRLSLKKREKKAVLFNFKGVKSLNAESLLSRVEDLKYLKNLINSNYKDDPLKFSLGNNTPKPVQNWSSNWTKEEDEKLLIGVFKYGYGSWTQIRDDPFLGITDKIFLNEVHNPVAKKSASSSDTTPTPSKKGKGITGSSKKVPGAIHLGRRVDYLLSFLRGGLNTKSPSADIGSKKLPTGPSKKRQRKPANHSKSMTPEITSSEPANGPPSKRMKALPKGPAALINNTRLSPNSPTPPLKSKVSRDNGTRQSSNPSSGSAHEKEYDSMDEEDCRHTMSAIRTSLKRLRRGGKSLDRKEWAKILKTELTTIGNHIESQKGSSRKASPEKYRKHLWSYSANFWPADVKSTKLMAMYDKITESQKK
Sequence of Protein translocase subunit SecA (Escherichia coli (strain K12)) (P10408 whole entry): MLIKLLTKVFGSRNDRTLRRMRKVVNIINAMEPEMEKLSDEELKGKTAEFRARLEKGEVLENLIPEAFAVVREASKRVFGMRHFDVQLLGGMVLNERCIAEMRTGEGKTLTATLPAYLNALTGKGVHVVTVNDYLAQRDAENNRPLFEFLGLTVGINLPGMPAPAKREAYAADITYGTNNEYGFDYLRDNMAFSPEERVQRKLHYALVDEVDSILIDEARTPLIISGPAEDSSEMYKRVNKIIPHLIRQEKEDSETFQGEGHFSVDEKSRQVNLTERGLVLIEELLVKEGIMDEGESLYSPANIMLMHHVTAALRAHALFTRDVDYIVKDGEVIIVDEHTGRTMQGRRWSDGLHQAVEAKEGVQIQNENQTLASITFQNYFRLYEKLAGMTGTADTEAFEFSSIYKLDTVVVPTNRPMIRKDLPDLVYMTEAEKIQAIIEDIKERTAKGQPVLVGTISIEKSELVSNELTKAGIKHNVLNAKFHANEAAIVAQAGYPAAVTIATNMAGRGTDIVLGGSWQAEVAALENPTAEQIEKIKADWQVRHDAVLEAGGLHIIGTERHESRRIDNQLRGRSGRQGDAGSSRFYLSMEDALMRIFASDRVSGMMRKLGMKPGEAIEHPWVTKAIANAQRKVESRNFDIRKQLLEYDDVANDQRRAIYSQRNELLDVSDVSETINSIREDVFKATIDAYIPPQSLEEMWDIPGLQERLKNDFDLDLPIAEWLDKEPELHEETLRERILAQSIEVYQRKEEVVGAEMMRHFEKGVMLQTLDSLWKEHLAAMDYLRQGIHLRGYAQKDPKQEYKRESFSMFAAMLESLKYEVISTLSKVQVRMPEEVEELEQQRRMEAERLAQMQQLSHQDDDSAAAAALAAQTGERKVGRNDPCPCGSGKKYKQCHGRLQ

## O=C1CSC(c2ccsc2)c2c(n(C3CCOCC3)[nH]c2=O)N1 (stereo unspecified)
[1]
  Percent Effect: -1.28%
[2]
  Percent Effect: 14.7%
[3]
  Percent Effect: -2.38%
[4]
  Percent Effect: -5.51%
[5]
  Percent Effect: 3.3%
Trypanosoma cruzi
  Percent Effect: -0.589%
[6]; 30 µM
  Percent Effect: 7.03%
[6]; 33.3 µM
  Percent Effect: 94.2%
[7]
  Percent Effect: 8.13%
Homo sapiens
  Percent Effect: 6.12%
[8]
  Percent Effect: -12.8%
[9]
  Percent Effect: 6.35%
[10]
  Percent Effect: 12.8%
[11]
  Percent Effect: -11.9%

## Clc1cc(Cl)cc(CNCCc2ccccc2)c1
[12]; BOTTOM -4.203249798, HILLSLOPE 1.160005452, MAX_EFFECT 61.75908222, TOP 67.85944211
  PXC50: 3.6

## Clc1cc(CN2CCCN3CCCC3C2)c2ncccc2c1 (stereo unspecified)
[12]; BOTTOM 3.20477061, HILLSLOPE 1.084567425, MAX_EFFECT 62.37623762, TOP 100.0
  PXC50: 4.18
[12]; BOTTOM 6.472550683, HILLSLOPE 0.834102773, MAX_EFFECT 67.39130435, TOP 100.0
  PXC50: 4.08
[12]; BOTTOM 6.940148658, HILLSLOPE 1.034617946, MAX_EFFECT 59.85663082, TOP 100.0
  PXC50: 4.1

## COc1cccc(CNC(C)Cn2cccn2)c1OC (stereo unspecified)
[1]
  Percent Effect: -0.666%
[2]
  Percent Effect: 2.6%
[3]
  Percent Effect: 6.86%
[4]
  Percent Effect: 1.22%
[5]
  Percent Effect: 3.25%
Trypanosoma cruzi
  Percent Effect: -0.749%
[6]; 33.3 µM
  Percent Effect: 1.42%
[7]
  Percent Effect: 2.37%
Homo sapiens
  Percent Effect: 7.27%
[8]
  Percent Effect: 0.638%
[9]
  Percent Effect: 1.94%
[10]
  Percent Effect: 0%
[11]
  Percent Effect: -2.46%
